Inconclusive results are not listed. The source made the active and inactive calls. Calls follow the shape of the dose curve; as a rule, active = well fitted curve in the direction sought with a large enough effect; inconclusive = small, poorly fitted or top-dose-only effect, or another doubt; inactive = no such curve, though single readings can be large; an effect the other way counts as inactive or inconclusive.
Tests used:
[1] = test system: CRL-7250; assay: Cytotoxic Profiling of Annotated Libraries Using Quantitative High-Throughput Screening (AID 1296008); conditions: Five cell lines viability, CellTiter-Glo ATP luminescence, 48-72 h; max response: hits give low values; also: nearly all actives have a fitted effect of over 60% in size; as to max response: % is scaled to controls: 0 for no effect and ±100 for the full control effect
In short: (§1)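 Cells exposed to compounds for 48 or 72 hr at 37 degrees Celsius. Viability read as ATP-coupled luminescence with CellTiter-Glo after 10 min at room temperature.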

[2] = test system: HEK293; assay: as above; conditions: Five cell lines viability, CellTiter-Glo ATP luminescence, 48-72 h; max response: hits give low values
In short: as §1

[3] = test system: HaCat; assay: as above; conditions: Five cell lines viability, CellTiter-Glo ATP luminescence, 48-72 h; max response: hits give low values
In short: as §1

[4] = test system: KB-3-1; assay: as above; conditions: Five cell lines viability, CellTiter-Glo ATP luminescence, 48-72 h; max response: hits give low values
In short: as §1

[5] = test system: NIH3T3; assay: as above; conditions: Five cell lines viability, CellTiter-Glo ATP luminescence, 48-72 h; max response: hits give low values
In short: as §1

[6] = test system: NIH3T3; assay: qHTS assay to identify novel small-molecules to repurpose for Merkel cell carcinoma treatment (AID 1296009); conditions: MCC and control cell lines, CellTiter-Glo viability, 72 h; at 44.8 µM (top of the series) unless noted; also: nearly all actives have a fitted effect of over 60% in size
In short: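 Dose-response viability screen; 72 hr exposure at 37 degree celsius; CellTiter-Glo added, 10 min room temperature, luminescence read; RLUs scaled between no-cell and DMSO wells.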

[7] = test system: C33A; assay: Primary qHTS to identify gynecologic anti-cancer compounds using libraries of approved drugs and bioactive compounds (AID 1345084); conditions: Gynecologic cancer cell panel viability, ATPlite luminescence, 48 h; series mostly up to 57.5 µM; also: % is scaled to controls: 0 for no effect and ±100 for the full control effect; nearly all actives have a fitted effect of over 55% in size
In short: (§2)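 Five-concentration response, 48 h; readout is ATP-driven luciferase luminescence.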

[8] = test system: CAOV3; assay: as above; conditions: Gynecologic cancer cell panel viability, ATPlite luminescence, 48 h; series mostly up to 57.5 µM
In short: as §2

[9] = test system: CASKI; assay: as above; conditions: Gynecologic cancer cell panel viability, ATPlite luminescence, 48 h; series mostly up to 57.5 µM
In short: as §2

[10] = test system: Es-2; assay: as above; conditions: Gynecologic cancer cell panel viability, ATPlite luminescence, 48 h; series mostly up to 57.5 µM
In short: as §2

[11] = test system: HeLa; assay: as above; conditions: Gynecologic cancer cell panel viability, ATPlite luminescence, 48 h; series mostly up to 57.5 µM
In short: as §2

[12] = test system: Hek293T; assay: as above; conditions: Gynecologic cancer cell panel viability, ATPlite luminescence, 48 h, control line for the selectivity index; series mostly up to 57.5 µM
In short: as §2

[13] = test system: JEG-3; assay: as above; conditions: Gynecologic cancer cell panel viability, ATPlite luminescence, 48 h; series mostly up to 57.5 µM
In short: as §2

[14] = test system: OV90; assay: as above; conditions: Gynecologic cancer cell panel viability, ATPlite luminescence, 48 h; series mostly up to 57.5 µM
In short: as §2

C=C1C(OC(C)=O)CCC2(C)CC3(O)OC(=O)C(C)=C3CC12 (stereo not drawn)
inactive: outcome [1] | max response [2] -4.29% | max response [3] -1.9% | outcome [4] | outcome [5] | outcome [6] | Potency [7] | Potency [8] | outcome [9] | Potency [10] | Potency [11] | Potency [12] | Potency [13] | Potency [14]

CC(C)c1ccc2c(c1)[C@H](O)CC1[C@@](C)(C(=O)O)CCC[C@]21C (stereo partly drawn)
inactive: max response [1] -0.592% | max response [2] -18.5% | max response [3] -16.8% | max response [4] -0.988% | outcome [5] | outcome [6] | Potency [7] | Potency [8] | outcome [9] | Potency [10] | Potency [11] | Potency [12] | Potency [13] | Potency [14]

C[C@H]1/C=C/C=C/C=C/C=C/C=C/[C@@H](O)[C@H](C(=O)O)[C@H](O)C[C@H](O)CCC[C@H](O)C[C@H](O)C[C@H](O)[C@@H](C)C(=O)O[C@@H]1C
inactive: outcome [1] | max response [2] 1.51% | max response [3] 2.29% | max response [4] 7.54% | outcome [5] | outcome [6] inactive [at 17.4 µM] | Potency [7] | Potency [8] | outcome [9] | Potency [10] | Potency [11] | Potency [12] | Potency [13] | Potency [14]

C=C(C(=O)O)[C@@H]1CC[C@H](C)[C@@H]2CC(=O)C(C)=C2C1
inactive: outcome [1] | max response [2] 3.15% | max response [3] -2.91% | max response [4] 3.54% | outcome [5] | outcome [6] | Potency [7] | Potency [8] | outcome [9] | Potency [10] | Potency [11] | Potency [12] | Potency [13] | Potency [14]

CC(=O)O[C@@H]1[C@H](OC(C)=O)C[C@@]2(C)C(CC[C@@H](C)[C@]23Cc2c(O)cc4c(c2O3)CN([C@@H](CCC(=O)O)C(=O)O)C4=O)C1(C)C (stereo partly drawn)
inactive: max response [1] -2.81% | max response [2] -1.84% | max response [3] -30.9% | max response [4] 5.86% | outcome [5] | outcome [6] inactive [at 17.4 µM] | Potency [7] | Potency [8] | outcome [9] | Potency [10] | Potency [11] | Potency [12] | Potency [13] | Potency [14]

Cc1cc(CNC(=O)c2cc(C(=O)NCc3ccc(F)c(C)c3)ncn2)ccc1F
inactive: max response [1] 4.78% | max response [2] 1.88% | max response [3] -0.507% | outcome [4] | outcome [5] | outcome [6] | Potency [7] | Potency [8] | outcome [9] | Potency [10] | Potency [11] | Potency [12] | Potency [13] | Potency [14]

CC1CC=C2C1CC1(O)C(=O)CC2(C)C1(C)CO (stereo not drawn)
inactive: outcome [1] | max response [2] -7.63% | max response [3] 4.08% | outcome [4] | outcome [5] | outcome [6] | Potency [7] | Potency [8] | outcome [9] | Potency [10] | Potency [11] | Potency [12] | Potency [13] | Potency [14]

COC(=O)C[C@@H]1C(C(=O)O)=CO[C@@H](O[C@@H]2O[C@H](CO)[C@@H](O)[C@H](O)[C@H]2O)/C1=C\COC(=O)/C=C/c1ccc(O)c(OC)c1
inactive: max response [1] 2.29% | max response [2] -2.42% | max response [3] -1.38% | outcome [4] | outcome [5] | outcome [6] inactive [at 17.4 µM] | Potency [7] | Potency [8] | outcome [9] | Potency [10] | Potency [11] | Potency [12] | Potency [13] | Potency [14]

COC(=O)C1=COC(OC2OC(CO)C(O)C(O)C2O)C2C(C)CC(=O)C12O (stereo not drawn)
inactive: outcome [1] | max response [2] 2.83% | max response [3] -24.6% | outcome [4] | outcome [5] | outcome [6] inactive [at 17.4 µM] | Potency [7] | Potency [8] | outcome [9] | Potency [10] | Potency [11] | Potency [12] | Potency [13] | Potency [14]

Cc1onc(-c2c(Cl)cccc2Cl)c1CC(=O)NCc1ccc(OCC(F)(F)F)nc1
inactive: max response [1] 0.479% | max response [2] -15.1% | max response [3] 1.93% | outcome [4] | outcome [5] | outcome [6] | Potency [7] | Potency [8] | outcome [9] | Potency [10] | Potency [11] | Potency [12] | Potency [13] | Potency [14]

C=C1C(=O)OC2CC(COC(=O)C(C)C)=C(C(C)CCCOC(C)=O)[C@@H](OC(C)=O)C12 (stereo partly drawn)
inactive: max response [1] -4.9% | max response [2] 5% | max response [3] 4.28% | outcome [4] | outcome [5] | outcome [6] inactive [at 17.4 µM] | Potency [7] | Potency [8] | outcome [9] | Potency [10] | Potency [11] | Potency [12] | Potency [13] | Potency [14]

C=C[C@H]1[C@H](O[C@@H]2O[C@H](CO)[C@@H](O)[C@H](O)[C@H]2O)OC=C(C(=O)OC)[C@H]1CC=O
inactive: max response [1] 3.16% | max response [2] -0.876% | max response [3] 4.35% | outcome [4] | outcome [5] | outcome [6] | Potency [7] | Potency [8] | outcome [9] | Potency [10] | Potency [11] | Potency [12] | Potency [13] | Potency [14]

From PubChem BioAssay (NCATS)
